This is a sample that favours compounds with a hit; in the whole collection about 4.6% have one here.
TRHR enhancer: qHTS for Small Molecule Agonists and Allosteric Enhancers of Human TRH Receptor: Primary Screen for Enhancers; Thyrotropin-releasing hormone receptor (Homo sapiens), P34981; TRHR cells, fluo-8 calcium fluorescence, EC20 TRH enhancement; enhancement, % at 2 µM; 0.66% of 360,000 active; in the data active = enhancement above about 30%; note: 0% is about no effect
Target sequence (P34981 whole entry, looked up): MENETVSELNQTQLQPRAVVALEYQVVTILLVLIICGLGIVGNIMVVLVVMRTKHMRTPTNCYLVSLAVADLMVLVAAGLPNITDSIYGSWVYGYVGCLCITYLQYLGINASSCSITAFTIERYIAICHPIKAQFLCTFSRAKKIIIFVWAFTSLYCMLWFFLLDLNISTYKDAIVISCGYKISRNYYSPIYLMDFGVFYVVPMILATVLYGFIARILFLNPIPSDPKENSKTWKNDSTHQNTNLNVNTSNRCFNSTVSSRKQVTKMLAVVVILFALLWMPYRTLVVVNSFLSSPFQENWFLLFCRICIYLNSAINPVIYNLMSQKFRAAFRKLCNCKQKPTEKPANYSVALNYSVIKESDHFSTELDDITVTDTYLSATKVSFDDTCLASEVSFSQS
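TRHR-expressing cells loaded with fluo-8 calcium dye were read kinetically (ex 480/em 530) during compound addition, then stimulated with an EC20 of TRH (10 nM final). Enhancement of the Gq-mediated intracellular calcium response was scored.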
D1 potentiator: Potentiators of Human D1 Dopamine Receptor: qHTS. D(1A) dopamine receptor (Homo sapiens), P21728. HEK293 TREx D1 cells, calcium flux, dopamine EC20 potentiation. potentiation, % at 10 µM. 0.036% of 360,000 active. AID 504651, 2011; in the data active = potentiation above about 30%; note: 0% is about no effect
D1 antagonist: Antagonist of Human D 1 Dopamine Receptor: qHTS. HEK293 TREx D1 cells, calcium flux, dopamine EC80; active compounds read low. activity change, negative = inhibition, % at 10 µM. 3.2% of 360,000 active. AID 504652, 2011; in the data active = activity change below about -30%; note: % is set by controls: 0 for no effect and ±100 for the full control effect
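Tetracycline-induced HEK293 Trex D1 cells, force-coupled to calcium, dye-loaded; compounds added and read 180 s, then EC80 dopamine added and calcium flux tracked kinetically another 180 s.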
TRHR agonist: qHTS for Small Molecule Agonists and Allosteric Enhancers of Human TRH Receptor: Primary Screen for Agonists; Thyrotropin-releasing hormone receptor (Homo sapiens), P34981; TRHR cells, calcium flux fluo-8, FDSS agonist mode; activation, % at 2 µM; 0.18% of 360,000 active; AID 493084, 2011; note: 0% is about no effect
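In this calcium-flux screen, cells bearing human TRHR are dye-loaded with fluo-8, baselined for 10 cycles, then exposed to library compounds; positive kinetic calcium responses during the agonist phase mark hits, with TRH as control.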
D1 agonist: Allosteric Agonists of the Human D1 Dopamine Receptor: qHTS; HEK293 T-REx D1 cells, calcium flux, agonist mode; activation, % at 2 µM; 1% of 360,000 active; AID 504660, 2011; note: 0% is about no effect
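Tetracycline-induced HEK293 TREx D1 cells, force-coupled to calcium signalling, were dye-loaded with a no-wash calcium kit. Compound was pin-added after a 10 s baseline. Fluorescence was read kinetically at 1 cycle/s for 180 s, with calcium rises flagged as agonism.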
An asterisk follows results filed as active; . = not tested or not shown; ! = not confirmed by another sample. Cut-off read from the data, not from the text of the source, unless noted: active = activation above about 30%; inactive = the rest.

SMILES | TRHR enhancer | D1 potentiator | D1 antagonist | TRHR agonist | D1 agonist
CCOC(=O)c1ccc(CN(Cc2ccc(Br)cc2)S(=O)(=O)c2cccc(C(F)(F)F)c2)cc1 | 0.1 | -0.9 | -7.5 | 4.1 | 17.1
O=C(CSCc1cccc(Br)c1)N/N=C/c1ccc2c(c1)OCO2 | -6.1 | -6.7 | -9.8 | 0.6 | 4.2
COC(=O)C1=C(C)N(Cc2ccccc2)C(=NCC(C)C)N[C@H]1c1cccc(F)c1 | 12.6 | -5.3 | -40.8* | 5.3 | 81.5*
N#Cc1ccccc1OCCCN1CCC(Cc2ccccc2)CC1 | 2.9 | -5.0 | -10.9 | 0.4 | 13.3
O=C1/C(=C/c2ccccc2)SC(=S)N1C1CCS(=O)(=O)C1 (stereo unspecified) | -2.3 | -11.4 | -46.4* | -0.3 | 9.8
CCCOc1ccc(N2C(=O)CC(N3CCN(C(=O)c4ccco4)CC3)C2=O)cc1 (stereo unspecified) | -0.4 | -0.6 | -2.4 | 0.2 | 2.4
CCc1ccc(OC2=NS(=O)(=O)c3ccccc32)cc1 | 8.2 | -3.9 | . | 1.4 | -1.7
COc1ccc(NC(=O)Cn2c(=O)n(CCc3ccccc3)c(=O)c3ccccc32)cc1 | 1.3 | 1.2 | -9.0 | 0.2 | 2.2
Cc1cc(C)nc(CCNC(=O)c2cc(COc3ccc(F)cc3Cl)on2)n1 | 2.2 | -3.7 | 3.4 | -1.7 | 6.1
CC(NCC(O)COc1ccc2ccccc2c1)c1ccccc1 (stereo unspecified) | 15.2 | 1.4 | 2.5 | 1.6 | 42.3*
Cc1c(C(C)(C(=O)O)c2c(C)n(C)c3ccccc23)c2ccccc2n1C | 6.0 | -5.0 | -19.1 | -0.6 | 2.9
CC1(C)CC(=O)c2sc(NS(=O)(=O)c3ccc([N+](=O)[O-])cc3)nc2C1 | 6.3 | -5.9 | -0.3 | 0.6 | -0.8
COc1ccc(C(=O)/C=C/C(=O)N(Cc2ccccc2)C(C(=O)NC2CCCCC2)c2ccncc2)c(O)c1 (stereo unspecified) | 12.1 | -2.1 | -9.5 | -0.5 | 3.0
COc1cc(OC)cc(C(=O)OCc2cc3ccccc3[nH]c2=O)c1 | 21.9 | -11.9 | -40.4* | 0.1 | -0.2
O=C(/C=C/c1cccc([N+](=O)[O-])c1)Nc1cccc(NC(=O)c2cccs2)c1 | 17.7 | 0.2 | -46.1* | 1.1 | 1.5
Cc1ccc(S(=O)(=O)NC(=O)Nc2cccc([N+](=O)[O-])c2)cc1 | -1.7 | -4.5 | -2.6 | 0.0 | 3.8
C=Cc1ccc(Cn2c(C(=O)O)c(CNCc3ccc(F)cc3)c3ccc(C)cc32)cc1 | -0.9 | 6.5 | 11.7 | 0.0 | 1.9
CCOc1ccccc1Nc1ncnc2c1cnn2-c1ccccc1 | -4.8 | -10.2 | -12.5 | -1.4 | 0.0
COCCCNC(=O)Cn1c(=O)n(Cc2ccc(C(=O)NCc3ccc(C)cc3)cc2)c(=O)c2ccccc21 | 0.0 | 3.1 | -4.3 | -0.2 | 2.8
Cc1cc(C)cc(OCc2cc(=O)n3c4c(sc3n2)CCCC4)c1 | -0.8 | 2.3 | -12.3 | -1.1 | 0.3
CCC(C)n1c(NC(=O)c2ccccc2)c(C#N)c2nc3ccccc3nc21 (stereo unspecified) | -4.0 | 3.4 | -5.2 | 2.1 | 4.1
Cc1cc2c(s1)c1cnn(Cc3cccc4cccnc34)c(=O)c1n2C | 0.3 | 7.0 | -1.4 | -1.0 | 0.6
COCCN(CC(=O)Nc1cccc(C)c1C)C(=O)c1ccc2ccccc2n1 | 32.4* | 2.6 | -12.5 | -0.1 | 0.8
O=C(CSc1ccccn1)Nc1ccc(Cl)c([N+](=O)[O-])c1 | 1.0 | -4.8 | -33.7* | -0.2 | 7.5
CCOc1nc(Nc2ccc(OC)cc2OC)nc(OCC)n1 | -4.5 | -5.2 | -30.8* | 0.0 | 6.0
SMILES | TRHR enhancer | D1 potentiator | D1 antagonist | TRHR agonist | D1 agonist
COc1ccc2nc(NC(=O)c3nc(SCc4ccc(F)cc4)ncc3Cl)sc2c1 | -4.7 | -1.9 | -7.1 | 1.9 | 2.9
O=C(OCCN1C(=O)c2cccc3c(N4CCOCC4)ccc(c23)C1=O)c1ccc(Cl)cc1Cl | 6.4 | -9.6 | -37.4* | 71.1* | 165.3*
CC1(OC(=O)C2CCCC2)C(=O)C=C2C=C(c3ccsc3)N(CC3CC3)C=C2C1=O (stereo unspecified) | 8.2 | -3.4 | -32.6* | -0.1 | 8.5
CCOc1ccc(S(=O)(=O)NCCC2=CCCCC2)c2ccccc12 | 0.1 | -5.0 | -35.6* | 2.6 | 19.4
CS(=O)(=O)C1=NSC2=NC(=O)/C(=C\c3ccc(OC(=O)c4ccco4)cc3)C(=N)N21 | -4.7 | -8.0 | -30.5* | -0.1 | 0.3
Cc1sc2ncn(CC(=O)NCCCN3CC(C)CC(C)C3)c(=O)c2c1S(=O)(=O)N1CC(C)CC(C)C1 (stereo unspecified) | -7.7 | 9.1 | 0.0 | -0.1 | 2.2
O=C(NCCc1c[nH]c2ccccc12)c1cncc(Br)c1 | 12.8 | -8.3 | -34.5* | 7.1 | 10.4
Cc1ccnc2nc(C(=O)OCCOc3ccc(Cl)cc3)nn12 | 3.0 | -3.7 | -36.7* | -0.2 | 7.0
CCC1=NN2C(=N)/C(=C/c3ccc(OS(=O)(=O)c4ccccc4)c(OC)c3)C(=O)N=C2S1 | -9.1 | 4.7 | -0.7 | 0.1 | -0.4
COc1cccc(NC(=O)C2CCN(c3ccc(Sc4ccc(C)cc4)nn3)CC2)c1 | 11.9 | 0.6 | -2.0 | 0.1 | 1.9
Cc1cccc(NC(=O)Cn2c(=O)n(CCCCCC(=O)NCc3ccccc3)c(=O)c3sccc32)c1 | -4.4 | -1.1 | -9.0 | -0.7 | 3.5
CC(=O)NCCNC(=O)CCCc1nnc2n(CCC(C)C)c(=O)c3sccc3n12 | 7.4 | -4.8 | 7.3 | 0.2 | 0.3
CCOc1ccccc1N(CC(=O)Nc1ccc(S(=O)(=O)N2CCCC2)cc1)S(C)(=O)=O | -6.9 | -2.0 | 15.5 | 0.2 | 2.7
O=C(OCCN1C(=O)c2cccc3c(N4CCOCC4)ccc(c23)C1=O)c1ccccc1Cl | 12.3 | 24.2 | -24.9 | 0.3 | 167.4*
C#CCOCCOCCOCCNc1nc(N2CCN(C(=O)CCCCCCCCCCNC(=O)Cn3cc(CCCCCN)nn3)CC2)nc(N2CCN(C(=O)CCCCCCCCCCNC(=O)Cn3cc(CCCCCN)nn3)CC2)n1 | -3.1 | 52.6* | 36.7 | 4.8 | 38.0*
Fc1ccc(-n2cc(CNCCc3ccccn3)c(-c3ccccc3Cl)n2)cc1 | 19.1 | -4.0 | 18.2 | 1.4 | 33.9*
Cc1ccc(NC(=O)c2oc3ccc(S(=O)(=O)N4CCC5(CC4)OCCO5)cc3c2C)c(C)c1 | -2.6 | 2.5 | -5.6 | 0.5 | -1.5
COc1ccc(O)c(C(=O)c2cnc3c(c2)c(C)nn3C)c1 | 6.9 | -5.2 | 7.3 | -0.3 | 4.1
Cc1cccc(Cn2c(=O)n(CCCCC(=O)NCc3ccc4c(c3)OCO4)c(=O)c3ccccc32)c1 | -6.1 | 0.6 | 4.6 | -0.3 | -2.4
Cc1ccc(Cl)cc1NC(=O)CSc1nc2c(c(=O)[nH]1)CN(Cc1ccccc1)CC2 | -1.2 | -2.9 | -80.7* | 0.3 | 9.6

Screening results: PubChem, National Center for Advancing Translational Sciences (NCATS)
